Values joined by “and” are separate entries in the source; they are usually repeats but may differ in a detail not shown here. Identical values can stand only once. Among all 5,500 compounds or so, about 2,000 (36%) were called active. Inconclusive results (about 18%) are left out. Rule as the data show it: active = normalized growth mostly below about 0.91 (no sharp cut-off); inconclusive = no clear call, values can overlap the other calls; inactive = mostly above about 0.92. The list shows a part of the results.
Assay: chemical genetic growth profiling, strain panel (AID 1159580);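 also: tested at 20 µM; growth read once vehicle control cultures reached saturation at 30 °C; 1 = growth at the plate median or of vehicle wells; lower values mean less growth of the strain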
Conditions: S. cerevisiae deletion strains, growth OD

Measured: normalized growth

CC(C)CCCC(C)[C@H]1CCC2C3CC=C4C[C@@H](O)CC[C@]4(C)C3CC[C@@]21C (some centres undefined)
inactive: locus YAL021C, strain ccr4, hits give low values 0.974 | locus YAL026C, strain drs2, hits give low values 0.96 | locus YAL030W, strain snc1, hits give low values 0.979 | locus YBL061C, strain skt5, hits give low values 0.99 | locus YBR009C, strain hhf1, hits give low values 0.986 | locus YBR021W, strain FUR4, hits give low values 1.01 | locus YBR023C, strain chs3, hits give low values 0.989 | locus YBR171W, strain sec66, hits give low values 0.987 | locus YBR229C, strain ROT2, hits give low values 1.01 | locus YBR231C, strain swc5, hits give low values 0.989 | locus YBR279W, strain paf1, hits give low values 0.951 | locus YCL011C, strain gbp2, hits give low values 0.972 | locus YCL016C, strain dcc1, hits give low values 0.994 | locus YCL029C, strain bik1, hits give low values 0.979 | locus YCL061C, strain MRC1, hits give low values 0.985 | locus YCL069W, strain vba3, hits give low values 0.964 | locus YCR088W, strain abp1, hits give low values 0.992 | locus YDL005C, strain med2, hits give low values 0.976 | locus YDL035C, strain GPR1, hits give low values 1.03 | locus YDL040C, strain nat1, hits give low values 0.986 | locus YDL074C, strain BRE1, hits give low values 1.03 | locus YDL101C, strain DUN1, hits give low values 1.01 | locus YDL134C, strain PPH21, hits give low values 1.03 | locus YDL185W, strain tfp1, hits give low values 0.994 | locus YDL192W, strain arf1, hits give low values 0.992 | locus YDR001C, strain nth1, hits give low values 0.981 | locus YDR069C, strain doa4, hits give low values 0.966 | locus YDR101C, strain arx1, hits give low values 0.962 | locus YDR137W, strain rgp1, hits give low values 0.916 | locus YDR159W, strain sac3, hits give low values 0.963 | locus YDR162C, strain NBP2, hits give low values 1 | locus YDR195W, strain ref2 0.957 | locus YDR297W, strain sur2, hits give low values 0.985 | locus YDR318W, strain mcm21, hits give low values 1.01 | locus YDR334W, strain swr1, hits give low values 0.964 | locus YDR335W, strain msn5, hits give low values 0.996 | locus YDR388W, hits give low values 0.988 | locus YDR392W, strain spt3, hits give low values 0.935 | locus YDR502C, strain sam2, hits give low values 0.974 | locus YEL003W, strain gim4, hits give low values 0.982 | locus YEL037C, strain rad23, hits give low values 0.953 | locus YEL061C, strain CIN8 (second series), hits give low values 0.965 | locus YEL061C, strain CIN8, hits give low values 1.01 | locus YER015W, strain faa2, hits give low values 0.995 | locus YER016W, strain bim1, hits give low values 0.987 | locus YER110C, hits give low values 0.991 | locus YER111C, strain swi4, hits give low values 0.985 | locus YER155C, strain BEM2 (second series), hits give low values 0.984 | locus YER155C, strain BEM2, hits give low values 1.01 | locus YER167W, strain BCK2, hits give low values 1 | locus YFR010W, strain ubp6, hits give low values 0.961 | locus YGL078C, strain dbp3, hits give low values 0.996 | locus YGL086W, strain mad1, hits give low values 0.991 | locus YGL167C, strain pmr1, hits give low values 0.99 | locus YGL173C, strain kem1, hits give low values 0.984 | locus YGL227W, strain vid30, hits give low values 0.99 | locus YGL240W, strain doc1, hits give low values 0.986 | locus YGL248W, strain PDE1, hits give low values 1.03 | locus YGL253W, strain hxk2, hits give low values 0.976 | locus YGR078C, strain PAC10, hits give low values 1.01 | locus YGR135W, strain pre9, hits give low values 1 | locus YGR252W, strain gcn5, hits give low values 0.978 | locus YHR013C, strain ard1, hits give low values 0.96 | locus YHR027C, strain rpn1, hits give low values 0.997 | locus YHR030C, strain SLT2, hits give low values 1.01 and 1.02 | locus YHR079C, strain IRE1 (second series), hits give low values 0.997 | locus YHR079C, strain IRE1, hits give low values 1.01 | locus YHR094C, strain hxt1, hits give low values 0.988 | locus YHR129C, strain ARP1, hits give low values 0.999 | locus YHR142W, strain chs7, hits give low values 0.956 | locus YHR200W, strain rpn10, hits give low values 0.995 | locus YIL066C, strain RNR3, hits give low values 1.01 | locus YIL073C, strain SPO22, hits give low values 1 | locus YIL125W, strain kgd1, hits give low values 0.99 | locus YIR030C, strain dcg1, hits give low values 0.987 | locus YJL092W, strain hpr5, hits give low values 0.992 | locus YJL095W, strain BCK1 (second series), hits give low values 0.987 | locus YJL095W, strain BCK1, hits give low values 1.04 and 1.01 | locus YJL115W, strain asf1, hits give low values 0.981 | locus YJL129C, strain trk1, hits give low values 0.968 | locus YJL134W, strain LCB3, hits give low values 1.01 | locus YJL154C, strain vps35, hits give low values 0.981 | locus YJL164C, strain tpk1, hits give low values 0.985 | locus YJL166W, strain qcr8, hits give low values 0.985 | locus YJL168C, strain set2, hits give low values 1 | locus YJL187C, strain SWE1 (second series), hits give low values 1.01 | locus YJL187C, strain SWE1, hits give low values 0.974 | locus YJR043C, strain POL32, hits give low values 1.01 | locus YJR066W, strain TOR1, hits give low values 0.987

Source: PubChem BioAssay AID1159580 (chemical genetic matrix, 2015)
